This note sets out measurements from PubChem BioAssay (EPA / NIEHS).

The source made the active and inactive calls. Rule for the calls: active = hit-call score of the fitted dose curve at least 0.9, where 1 is the maximum; inactive = score below 0.9.

Assay [1] in a line: ATG_CRE_CIS: Attagene CIS-FACTORIAL HepG2 Assay for human cAMP Responsive Element (CRE) binding protein 3 (AID 2282926). Particulars: HepG2 CRE cis-reporter, Attagene multiplexed mRNA; actives raise or lower the signal. A digest of the protocol: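 Capillary electrophoresis of 6-FAM-labelled, HpaI-digested PCR products quantified reporter transcripts. These came from HepG2 transiently transfected with cis-element reporters and exposed to test chemicals for 24 hours, with DMSO defining baseline activity.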

The target in assay [2] is CCAAT/enhancer-binding protein beta (Homo sapiens) (UniProt P17676). Description: ATG_C_EBP_CIS: Attagene CIS-FACTORIAL HepG2 Assay for human CCAAT/Enhancer Binding Protein (C/EBP) beta (AID 2282927). The note with it: HepG2 Attagene cis-factorial transcription factor reporter; actives raise or lower the signal. A digest of the protocol: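 HepG2 transiently transfected with multiplexed reporter units under cis-regulatory promoters reporting endogenous C/EBPb activity. After 24 h exposure, reporter mRNA assayed by RT-PCR, fluorescent labelling, HpaI digestion and capillary electrophoresis; bidirectional fitting versus DMSO.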
Sequence of CCAAT/enhancer-binding protein beta (Homo sapiens) (P17676 whole entry, looked up): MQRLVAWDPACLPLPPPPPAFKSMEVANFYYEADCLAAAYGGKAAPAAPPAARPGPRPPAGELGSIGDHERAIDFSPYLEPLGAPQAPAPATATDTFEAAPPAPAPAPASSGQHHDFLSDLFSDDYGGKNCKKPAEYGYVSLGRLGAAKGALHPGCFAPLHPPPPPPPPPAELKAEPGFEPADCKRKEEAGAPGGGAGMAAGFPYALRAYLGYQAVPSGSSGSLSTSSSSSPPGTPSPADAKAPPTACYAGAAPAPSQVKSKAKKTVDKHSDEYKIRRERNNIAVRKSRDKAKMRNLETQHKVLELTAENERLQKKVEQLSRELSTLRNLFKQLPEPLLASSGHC

Assay [3] can be described thus: ATG_CMV_CIS: Attagene CIS-FACTORIAL HepG2 Assay for human CMV (Internal Marker) (AID 2282928).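 Note: endpoint acts as a background internal control marker rather than a target.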 Particulars: HepG2 CMV promoter reporter, transcription factor profiling; actives raise or lower the signal. A digest of the protocol: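 Fluorescence intensity of RT-PCR-derived reporter fragments, resolved by capillary electrophoresis, gives the signal. HepG2 liver cells bearing transfected cis-element reporters were treated 24 h; activity in either direction was fit relative to DMSO-treated controls.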

The nature of assay [4]: ATG_DR4_LXR_CIS: Attagene CIS-FACTORIAL HepG2 Assay for human Liver X Receptor (LXR), DR4 submotif (AID 2282929). The note with it: HepG2 Attagene DR4 cis-reporter, mRNA transcription; actives raise or lower the signal. A digest of the protocol:
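Measures endogenous transcription factor activity via a DR4-driven reporter transcript in human HepG2 cells. Compounds incubated 24 h; mRNA quantified by RT-PCR and capillary electrophoresis, analysed as gain or loss of signal versus DMSO.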

The nature of assay [5]: ATG_AP_1_CIS: Attagene CIS-FACTORIAL HepG2 Assay for human Activator Protein 1 (AP-1) (AID 2282931). Particulars: HepG2 Attagene cis-factorial AP-1 reporter mRNA; actives raise or lower the signal. Put shortly: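 Bidirectional concentration-response fitting against DMSO controls. Underlying signal: reporter mRNA from cis-promoter constructs in transiently transfected HepG2, measured after 24 h by RT-PCR and capillary electrophoresis.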

Assay [6] can be described thus: ATG_AP_2_CIS: Attagene CIS-FACTORIAL HepG2 Assay for human Activator Protein 2 (AP-2) (AID 2282932). The note with it: HepG2 AP-2 cis-reporter, Attagene transcription factor profiling; actives raise or lower the signal. Put shortly: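 Liver-derived HepG2 line, cis-reporter system measuring endogenous factors; 24 h dosing; reporter mRNA detected by fluorescent RT-PCR and capillary electrophoresis.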

A short description of assay [7]: ATG_BRE_CIS: Attagene CIS-FACTORIAL HepG2 Assay for human Bone Morphogenetic Protein (BMP) Response Element (BRE) (AID 2282933). The note with it: HepG2 BMP response element reporter, Attagene transcription factor profiling; actives raise or lower the signal. A digest of the protocol:
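Transient MRTU transfection of human HepG2 liver cells; 24 h compound treatment; total RNA isolated, reverse-transcribed, PCR-amplified, 6-FAM labelled, HpaI-cut, capillary electrophoresis. DMSO = negative control/baseline, bidirectional fit.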

The target of assay [8] is Retinoic acid receptor alpha (Homo sapiens) (UniProt P10276). Description: ATG_DR5_RAR_CIS: Attagene CIS-FACTORIAL HepG2 Assay for human Retinoic Acid Receptor Alpha (RARE), DR5 submotif (AID 2282934).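 For AC50: reporter responds to endogenous RAR alpha beta and gamma in HepG2 not RARA alone.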 Particulars: HepG2 Attagene cis-factorial RARE DR5 reporter, mRNA; actives raise or lower the signal. Put shortly:
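HepG2 cells transiently transfected with multiplexed reporter units; DR5 cis-element drives reporter through endogenous transcription factors. After 24 h dosing, reporter mRNA quantified by RT-PCR, fluorescent labeling, HpaI digestion and capillary electrophoresis; bidirectional fitting versus DMSO.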

Assay [9] addresses Transcription factor E2F1 (Homo sapiens) (UniProt Q01094). Description: ATG_E2F_CIS: Attagene CIS-FACTORIAL HepG2 Assay for human E2F Transcription Factor 1 (AID 2282935). The note with it: HepG2 Attagene cis-reporter, E2F reporter RNA transcripts; actives raise or lower the signal. Put shortly:
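Liver-derived HepG2 cells expressing transfected promoter-driven reporter units received test chemical for 24 hours. Signal gains or losses were fitted bidirectionally against DMSO.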

For assay [10], the target named is Aryl hydrocarbon receptor (Homo sapiens) (UniProt P35869). In words: ATG_Ahr_CIS: Attagene CIS-FACTORIAL HepG2 Assay for human Aryl Hydrocarbon Receptor (Ahr) (AID 2282930). Particulars: HepG2 AhR cis-factorial reporter transcription; actives raise or lower the signal. Put shortly: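 HepG2 cells transiently transfected with cis-element-driven multiplexed reporter units; endogenous AhR activity read as reporter mRNA 24 h after dosing, via RT-PCR, 6-FAM labelling, HpaI digestion and capillary electrophoresis. Bidirectional fit relative to DMSO.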
Sequence of Aryl hydrocarbon receptor (Homo sapiens) (P35869 whole entry, looked up): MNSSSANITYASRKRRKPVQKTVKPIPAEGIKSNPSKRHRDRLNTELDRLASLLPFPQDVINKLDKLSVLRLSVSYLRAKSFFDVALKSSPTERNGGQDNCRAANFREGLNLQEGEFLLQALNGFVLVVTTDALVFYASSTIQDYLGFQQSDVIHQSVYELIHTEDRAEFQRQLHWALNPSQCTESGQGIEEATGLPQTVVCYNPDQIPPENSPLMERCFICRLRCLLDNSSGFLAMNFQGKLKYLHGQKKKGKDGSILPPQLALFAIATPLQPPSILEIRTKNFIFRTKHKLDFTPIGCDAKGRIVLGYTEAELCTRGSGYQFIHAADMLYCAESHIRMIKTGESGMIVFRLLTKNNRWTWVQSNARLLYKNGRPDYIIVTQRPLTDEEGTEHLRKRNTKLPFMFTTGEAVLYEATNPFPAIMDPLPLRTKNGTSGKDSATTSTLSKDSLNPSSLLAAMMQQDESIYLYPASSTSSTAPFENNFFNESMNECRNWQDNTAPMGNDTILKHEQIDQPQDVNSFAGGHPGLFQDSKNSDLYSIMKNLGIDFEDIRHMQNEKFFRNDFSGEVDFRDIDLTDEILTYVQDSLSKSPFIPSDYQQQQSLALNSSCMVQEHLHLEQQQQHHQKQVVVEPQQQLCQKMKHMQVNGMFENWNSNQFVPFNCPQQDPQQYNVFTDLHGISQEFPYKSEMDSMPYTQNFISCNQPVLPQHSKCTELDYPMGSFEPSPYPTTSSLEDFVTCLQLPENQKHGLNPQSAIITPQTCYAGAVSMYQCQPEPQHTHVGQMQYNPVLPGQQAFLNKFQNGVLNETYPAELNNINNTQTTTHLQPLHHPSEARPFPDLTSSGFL

Sequence of Retinoic acid receptor alpha (Homo sapiens) (P10276 whole entry, looked up): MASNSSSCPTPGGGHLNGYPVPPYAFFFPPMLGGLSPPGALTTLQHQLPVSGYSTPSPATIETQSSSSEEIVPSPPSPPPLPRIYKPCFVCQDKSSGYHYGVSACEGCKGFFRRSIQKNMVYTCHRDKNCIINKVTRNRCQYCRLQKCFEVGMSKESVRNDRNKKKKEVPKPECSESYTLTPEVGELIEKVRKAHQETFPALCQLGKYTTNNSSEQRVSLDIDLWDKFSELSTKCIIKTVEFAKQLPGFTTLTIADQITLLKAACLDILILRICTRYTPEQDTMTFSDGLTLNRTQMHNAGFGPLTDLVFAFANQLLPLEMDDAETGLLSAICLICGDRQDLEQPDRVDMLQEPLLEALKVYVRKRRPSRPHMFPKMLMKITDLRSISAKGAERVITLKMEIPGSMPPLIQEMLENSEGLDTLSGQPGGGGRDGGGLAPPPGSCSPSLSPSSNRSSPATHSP
Sequence of Transcription factor E2F1 (Homo sapiens) (Q01094 whole entry, looked up): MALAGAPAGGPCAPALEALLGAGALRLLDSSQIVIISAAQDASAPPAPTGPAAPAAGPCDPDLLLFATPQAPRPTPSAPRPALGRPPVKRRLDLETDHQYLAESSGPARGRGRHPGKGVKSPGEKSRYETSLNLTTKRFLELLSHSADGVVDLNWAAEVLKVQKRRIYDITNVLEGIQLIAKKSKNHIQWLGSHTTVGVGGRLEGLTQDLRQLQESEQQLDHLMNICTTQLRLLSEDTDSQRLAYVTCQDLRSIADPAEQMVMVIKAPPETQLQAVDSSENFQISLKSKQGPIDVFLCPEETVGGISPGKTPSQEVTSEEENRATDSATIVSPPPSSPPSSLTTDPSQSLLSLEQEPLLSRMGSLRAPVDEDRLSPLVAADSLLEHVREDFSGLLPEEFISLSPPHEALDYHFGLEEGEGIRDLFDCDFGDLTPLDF

In the case of `O=C(Nc1ccc2c(c1)Cc1ccccc1-2)C(F)(F)F`, the compound was classed as inactive in assay [1], in [2], in assay [3], in [4], in assay [5] and in [6]. Besides, the result in assay [7], in assay [8] and in [9] was inactive.

For the compound `OCC(O)c1ccccc1` (centres undefined), the compound was called inactive in assay [1], in assay [2], in [3], in assay [4], in [5] and in assay [6]. Further, the result in assay [7], in assay [8] and in [9] was inactive.

On to `O=C1OC(=O)c2c(Cl)c(Cl)c(Cl)c(Cl)c21`, for which the call in assay [1], in [2], in assay [3], in assay [4], in [5] and in assay [6] was inactive. Further, the call in assay [7], in assay [8] and in [9] was inactive.

For `CC(=O)c1ccccn1`, the result in assay [1], in [2], in assay [3], in assay [4], in assay [5] and in [6] was inactive. In addition, the call in assay [7], in [8] and in assay [9] was inactive.

For the compound `CCCC1O[C@@H]2C[C@H]3[C@@H]4CCC5=CC(=O)C=C[C@]5(C)[C@H]4[C@@H](O)C[C@]3(C)[C@]2(C(=O)CO)O1` (some centres undefined), the compound was classed as inactive in assay [1], in [3], in assay [6], in assay [7], in [8] and in assay [9]. Further, the results for the AC50 in assay [2], in assay [4] and in assay [5] were 56.5 µM (active), 100 µM (active) and 165 µM (active), respectively.

Regarding `CCCCCCCCCCCC(=O)OCC(O)CO` (centres undefined), the AC50 in assay [1] is 48.2 µM (active); in assay [8], 100 µM (active). Also, the result in assay [2], in [3], in [4], in assay [6], in assay [7] and in assay [9] was inactive.

As for `O=C(O)c1cc(C(=O)O)cc([N+](=O)[O-])c1`, the result in [1], in assay [2], in assay [3], in [4], in assay [5] and in assay [6] was inactive. For the same compound, the compound was classed as inactive in assay [7], in assay [8] and in assay [9].

`COC(C)(C)CCO`: the outcome in assay [1], in assay [2], in assay [3], in [4], in assay [5] and in assay [6] was inactive. In addition, the compound was called inactive in [7], in assay [8] and in [9].

Consider `CCc1ccc(O)c(OC)c1`, for which the compound was classed as inactive in [1], in assay [2], in assay [3], in [4], in assay [5] and in [6]. The compound was classed as inactive in assay [7] and in assay [9].

In the case of `COc1cc(CCC(C)=O)ccc1O`, the call in assay [1], in assay [2], in assay [3], in assay [4], in assay [5] and in assay [6] was inactive. In addition, the compound was called inactive in assay [7], in [8] and in assay [9].

For the compound `C=C(C)C1CC=C(C)C(=O)C1` (centres undefined), the call in assay [1], in assay [2], in assay [3], in [4], in [10] and in [6] was inactive. Moreover, the call in assay [7] and in assay [9] was inactive.

In the case of `CCCCCC(C)=O`, the outcome in assay [1], in assay [2], in assay [3], in [4], in [5] and in assay [6] was inactive. In addition, the compound was called inactive in assay [7], in assay [8] and in [9].

In the case of `CCCOCCO`, the compound was called inactive in assay [1], in [2], in [3], in [4], in assay [6] and in assay [7]. Besides, the outcome in assay [8] and in [9] was inactive.

As for `CCCCC(CC)COC(C)=O` (centres undefined), the call in [1], in assay [2], in assay [3], in [4], in assay [5] and in [6] was inactive. The compound was called inactive in assay [7], in assay [8] and in assay [9].

For `CN(c1nccc(=O)[nH]1)C1CCN(c2nc3ccccc3n2Cc2ccc(F)cc2)CC1`, the compound was classed as inactive in assay [1], in [2], in assay [3], in assay [4], in assay [5] and in assay [6]. In addition, the compound was classed as inactive in assay [7], in [8] and in assay [9].

For `CC/C=C\CC/C=C/CO`, the compound was called inactive in assay [1], in assay [2], in assay [3], in assay [4], in assay [5] and in [6]. In addition, the compound was classed as inactive in assay [7], in assay [8] and in assay [9].

Consider `COc1cc([C@@H]2c3cc4c(cc3[C@@H](O[C@@H]3O[C@@H]5CO[C@@H](C)O[C@H]5[C@H](O)[C@H]3O)[C@H]3COC(=O)[C@H]23)OCO4)cc(OC)c1O`, for which the outcome in assay [1], in [2], in assay [3], in assay [4], in assay [5] and in [6] was inactive. In addition, the compound was classed as inactive in assay [7], in assay [8] and in assay [9].

Usually AC50 stands for the concentration giving half of the maximal activity seen.
